The structures appear in SMILES notation. Hit rate of the full screen: of about 1,300 compounds, about 1,200 (92%) were called active. So high a share suggests a set chosen from earlier hits. These entries were drawn from the full list. Unmarked numbers belong to inactive results.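 Rule for the calls: active = inhibition of the VIM-2 beta-lactamase enzyme above about 11% from the earlier first-round screen (limit read from the data); inactive = the rest.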

The subject of this test is VIM-2 metallo-beta-lactamase (Pseudomonas aeruginosa). The test is described as follows: VIM-2 metallo-beta-lactamase inhibitors, confirmation, biochemical, epi-absorbance, hits shared with IMP-1 screen (AID 2187).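 Note: 0% = VIM-2 with DMSO and 100% = buffer wells without enzyme.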 The settings on record: purified VIM-2, nitrocefin hydrolysis, at 5.6 µM, active compounds read high.
The inhibition is the change of the read-out against control, counted positive when it falls. As for `C=CCn1c(-c2ccccc2OCC)n[nH]c1=S`, the inhibition was 24.7% (active).

Regarding `O=C1Nc2cc(C(=O)N3CCC(N4CCCCC4)CC3)ccc2S/C1=C\c1ccccc1`, the inhibition was 38.5% (active).

For `COC(=O)c1c(NC(=O)c2ccc(S(=O)(=O)N3CCOCC3)cc2)sc2c1CCN(C(C)C)C2`, the inhibition is 71.3% (active).

As for `CC(NS(=O)(=O)c1ccccc1)c1n[nH]c(=S)n1-c1ccccc1` (configuration not stated), the inhibition is 28.1% (active).

With `COc1nc(N=C(N)N)nc2c(C)cccc12`, the inhibition was 24.9% (active).

For `CN1CCN(c2ccc(NC(=O)c3ccc4c(c3)[nH]c(=O)n4Cc3ccc(F)cc3)cc2)CC1`, the inhibition was 33.6% (active).

Turning to `CC(C)(C)CC(=O)Nc1nnc(SCC(=O)NCc2cccs2)s1`, the inhibition is 27.4% (active).

For the compound `Cn1c2ccccc2c(=O)c2c(O)cccc21`, the inhibition was 38.6% (active).

Turning to `CCOc1cc(/C=C2\SC(N3CCCC(C)C3)=NC2=O)ccc1O` (configuration not stated), the inhibition is 20.7% (active).

As for `COc1ccc(-c2nn3c(-c4ccccc4)nnc3s2)cc1OC`, the inhibition was 34.6% (active).

`Cc1nc2ccccc2c2oc(C(=O)NCCCN3CCC(C)CC3)cc12`: the inhibition was 29.2% (active).

For the compound `Cc1ccc2nc(C)c3c(c2c1)N(c1ccccc1)CC3`, the inhibition was 25.2% (active).

Regarding `NC(=O)C1CCN(C(=O)COc2ccc3c4c(c(=O)oc3c2)CCC4)CC1`, the inhibition was 22.5% (active).

Turning to `Cc1cc([N+](=O)[O-])c(-c2ccc(/C=N/n3cnnc3)o2)cc1Cl`, the inhibition was 67.5% (active).

Consider `CN(C)CCNc1ccc(-c2n[nH]c(=O)c3ccccc23)cc1[N+](=O)[O-]`, for which the inhibition was 84.4% (active).

Consider `CCOC(=O)N1CCN(C(=O)C2CCN(c3ncnc4c3sc3cccc(F)c34)CC2)CC1`, for which the inhibition was 22% (active).

With `Fc1ccc(-c2ccc(CNCc3ccccn3)o2)cc1Cl`, the inhibition is 54.3% (active).

Regarding `COc1cc(/C=N/Nc2nn3cnnc3c3ccccc23)cc(OC)c1OC`, the inhibition is 53.9% (active).

`CCN1CCN(C(=O)Cn2nc(C)n3c(cc4c(OC)cccc43)c2=O)CC1`: the inhibition was 41.4% (active).

`CCN(CC)c1ccc2cc(C(N)=O)/c(=N\NC(=O)c3ccncc3)oc2c1`: the inhibition was 37.4% (active).

In the case of `Clc1cc(-c2ccc(/C=N/n3cnnc3)o2)ccc1Br`, the inhibition is 57% (active).

In the case of `COc1ccc(/C=N/N(C)C2=NS(=O)(=O)c3ccccc32)cc1OC`, the inhibition was 20.6% (active).

For the compound `O=c1[nH]c(-c2ccccc2)c(-c2ccccc2)[nH]1`, the inhibition is 45.7% (active).

On to `COc1ccc(CCn2c(=N)c(C(=O)NCC3CCCO3)cc3c(=O)n4cccc(C)c4nc32)cc1OC` (configuration not stated), for which the inhibition was 27.6% (active).

Turning to `CCCc1ccc(OCCNC(=O)c2ccco2)cc1`, the inhibition is 0.92%.

On to `Cc1cc(C)c2nc3nc(C)cc(C)c3c(N)c2c1`, for which the inhibition was 28.1% (active).

In the case of `CCc1cc(=O)oc2cc(C)cc(OCC(=O)N3CCC[C@@H]3C(=O)O)c12`, the inhibition was 19.7% (active).

For the compound `Nc1nnc2c(C(F)(F)F)nc3ccccc3n12`, the inhibition was 21.3% (active).

Consider `Cn1c(-c2sccc2OCc2cccc(C(F)(F)F)c2)n[nH]c1=S`, for which the inhibition is 37.3% (active).

With `CCC1CCCCN1CCCNC(=O)c1cc2c(Cl)nc3ccccc3c2s1` (configuration not stated), the inhibition was 32.2% (active).

As for `COc1ccc(Cc2nnc(NS(=O)(=O)Cc3ccccc3)s2)cc1`, the inhibition is 21.1% (active).

As to `Cc1ccc(Cl)cc1-c1ccc(/C=N/n2cnnc2)o1`, the inhibition is 41.2% (active).

On to `COC(=O)c1ccc(-c2noc(CN(Cc3ccccn3)CC3CCCO3)n2)cc1` (configuration not stated), for which the inhibition was 26.8% (active).

Regarding `Cc1cc(NCc2ccco2)n2c(nc3ccccc32)c1C#N`, the inhibition is 53% (active).

Regarding `CCN(CC)CCOc1ccc2c(c1)C(=NNC(=O)c1ccccn1)c1cc(OCCN(CC)CC)ccc1-2`, the inhibition was 43.4% (active).

As for `CC(=O)c1ccc(-c2ccc(Cn3c(C)nc4cc(N)c(C)nc43)cc2)cc1`, the inhibition is 26.6% (active).

With `Cn1c(=O)c2c(nc(N3CCOCC3)n2CCNC2=NCCC2)n(C)c1=O`, the inhibition is 28% (active).

Take `COc1cc(NC(=O)C2=C(C)OCCS2)c(Cl)cc1C(=O)NCCN1CCN(C)CC1`: the inhibition is 34.3% (active).

On to `O=C(NCCCN1CCOCC1)c1cnn2c(-c3ccccc3)cc(-c3ccccc3)nc12`, for which the inhibition is 45.4% (active).

As for `CCOc1cc(/C=C2\SC(N3CCCCC3)=NC2=O)ccc1O`, the inhibition was 19% (active).

Take `O=C(COc1cc2oc(=O)c3c(c2cc1Cl)CCC3)NCCCN1CCOCC1`: the inhibition was 34.9% (active).

On to `COc1cc(-c2nn3c(-c4cccc(C)c4)nnc3s2)cc(OC)c1OC`, for which the inhibition is 22.1% (active).

With `CCOCCCNc1c(CC)c(C)c(C#N)c2nc3ccccc3n12`, the inhibition was 20.6% (active).

For the compound `COc1ccc(Nc2cc(C)nc(-n3nc(C)cc3C)n2)cc1`, the inhibition was 25.1% (active).

Turning to `Nc1cccc2c1C(=O)N(Cc1nnc(-c3ccccc3Br)o1)C2=O`, the inhibition is 18.7% (active).

Regarding `CCN1CCCC1CNC(=O)c1cc2c(=O)n(C)c3ccccc3c2n1C` (configuration not stated), the inhibition was 32.5% (active).

As to `Cc1cccn2c(=O)c(C=O)c(Nc3ccc(S(N)(=O)=O)cc3)nc12`, the inhibition was 26.6% (active).

`Cc1cc(-c2ccc(/C=N/n3cnnc3)o2)c([N+](=O)[O-])cc1C`: the inhibition is 69.9% (active).

For `CCN1CCN(CCNC(=O)c2ccc3c(c2)NC(=O)/C(=C\c2ccc(OC)c(OC)c2)S3)CC1`, the inhibition was 30.4% (active).

`O=C(NC(=S)Nc1ccccc1C(=O)O)c1ccc(-c2ccc(Br)cc2)o1`: the inhibition is 8.47% (active).

As for `CNC(=O)c1ccsc1NC(=O)c1ccc(S(=O)(=O)N2CCOCC2)cc1`, the inhibition was 26.7% (active).

On to `CC1CCCC(C)N1CCCNC(=O)c1cc2c(=O)n(C)c3ccccc3c2n1C` (configuration not stated), for which the inhibition was 29.3% (active).

The values are drawn from PubChem BioAssay AID2187 (The Scripps Research Institute Molecular Screening Center, 2009).
